Counter-ions that a name gives are not always drawn.
What was measured:
Settings in all cases: 72 h
HCC1937 [1] = assay: relative cell viability, compound alone, vs DMSO (fraction of DMSO control); higher = less growth inhibition
MDA-MB-231 [2] = assay: as above
HCC1937 [3] = assay: relative cell viability, compound + RSL3, vs DMSO (fraction of DMSO control); higher = less growth inhibition
MDA-MB-231 [4] = assay: as above
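Wherever relative cell viability, compound + RSL3, vs DMSO is given: breast cancer cell viability read out with the CCK-8 kit after co-treatment of each compound with the ferroptosis inducer RSL3.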
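Wherever relative cell viability, compound alone, vs DMSO is given: viability read out with the CCK-8 kit in 96-well plates, screening a set of 303 compounds acting on lipid metabolism targets.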

Work on `COP(=O)(OC)OC(c1ccc(Cl)cc1)P(=O)(OC)OC` (stereo not drawn) [Mifobate] yielded a relative cell viability (HCC1937 [1]) of 1.18 and a relative cell viability (MDA-MB-231 [2]) of 1.2.

With `CC(=O)N1CCN(c2ccc(OCC3COC(Cn4ccnc4)(c4ccc(Cl)cc4Cl)O3)cc2)CC1` (stereo not drawn) [Ketoconazole] the relative cell viability (HCC1937 [1]) was 1.3 and the relative cell viability (MDA-MB-231 [2]) was 0.897.

`C[N+](C)(C)CC(O)CC(=O)[O-]` (stereo not drawn) [L(-)-Carnitine] was tested, and the relative cell viability (HCC1937 [1]) was 0.738 and the relative cell viability (MDA-MB-231 [2]) was 0.876.

For `CCCCCCS(=O)(=O)NC(=O)c1ccc(CSCc2ccc(-c3ccccc3)cc2)cc1`, the relative cell viability (HCC1937 [1]) was 0.938 and the relative cell viability (MDA-MB-231 [2]) was 0.91.

For `CCC1C(O)C2C3CCC(C(C)CCO)C3(C)CCC2C2(C)CCC(O)CC12` (stereo not drawn) + COC(=O)c1ccc([C@H]2c3[nH]c4ccccc4c3C[C@H](C(=O)OC)N2C(=O)CCl)cc1 [RSL3], the relative cell viability (HCC1937 [3]) was 0.399 and the relative cell viability (MDA-MB-231 [4]) was 0.364.

Work on `CCC(C)(Oc1ccc(C2(c3ccc(OC(C)(CC)C(=O)O)cc3)CCCCC2)cc1)C(=O)O` (stereo not drawn) [Clinofibrate] yielded a relative cell viability (HCC1937 [1]) of 0.901 and a relative cell viability (MDA-MB-231 [2]) of 0.846.

Molecule `O=c1c(O[C@@H]2O[C@H](CO)[C@@H](O)[C@H](O)[C@H]2O)c(-c2ccc(O)cc2)oc2cc(O)cc(O)c12` [Astragalin] + COC(=O)c1ccc([C@H]2c3[nH]c4ccccc4c3C[C@H](C(=O)OC)N2C(=O)CCl)cc1 [RSL3] has a relative cell viability (HCC1937 [3]) of 0.586 and a relative cell viability (MDA-MB-231 [4]) of 0.645.

`Cc1cnc(C(=O)NCCc2ccc(S(=O)(=O)NC(=O)NC3CCCCC3)cc2)cn1` [Glipizide] gave a relative cell viability (HCC1937 [1]) of 0.679 and a relative cell viability (MDA-MB-231 [2]) of 0.817.

Molecule `CN(CCOc1ccc(CC2SC(=O)NC2=O)cc1)c1ccccn1` (stereo not drawn) [Rosiglitazone maleate] has a relative cell viability (HCC1937 [1]) of 0.841 and a relative cell viability (MDA-MB-231 [2]) of 0.86.

Work on `CCN(CC)CCCC(C)Nc1c2ccc(Cl)cc2nc2ccc(OC)cc12` (stereo not drawn) [Quinacrine dihydrochloride] yielded a relative cell viability (HCC1937 [1]) of 0.212 and a relative cell viability (MDA-MB-231 [2]) of 0.306.

For `CCCCCCCCCCCCCCCC(=O)NCCO` [Palmidrol] + COC(=O)c1ccc([C@H]2c3[nH]c4ccccc4c3C[C@H](C(=O)OC)N2C(=O)CCl)cc1 [RSL3], the relative cell viability (HCC1937 [3]) was 0.655 and the relative cell viability (MDA-MB-231 [4]) was 0.77.

With `CC(C)=CCC[C@](C)(O)[C@H]1CC[C@]2(C)[C@@H]1[C@H](O)C[C@@H]1[C@@]3(C)CC[C@H](O)C(C)(C)[C@@H]3[C@@H](O)C[C@]12C` [(20S)-Protopanaxatriol] + COC(=O)c1ccc([C@H]2c3[nH]c4ccccc4c3C[C@H](C(=O)OC)N2C(=O)CCl)cc1 [RSL3] the relative cell viability (HCC1937 [3]) was 0.762 and the relative cell viability (MDA-MB-231 [4]) was 0.672.

Work on `CC(C)(Oc1ccc(C2CC2(Cl)Cl)cc1)C(=O)O` (stereo not drawn) [Ciprofibrate] + COC(=O)c1ccc([C@H]2c3[nH]c4ccccc4c3C[C@H](C(=O)OC)N2C(=O)CCl)cc1 [RSL3] yielded a relative cell viability (HCC1937 [3]) of 0.787 and a relative cell viability (MDA-MB-231 [4]) of 0.706.

In the case of `Nc1ncnc2c1ncn2[C@@H]1O[C@H](COP(=O)(O)O)[C@@H](O)[C@H]1O` [Adenosine 5'-monophosphate] + COC(=O)c1ccc([C@H]2c3[nH]c4ccccc4c3C[C@H](C(=O)OC)N2C(=O)CCl)cc1 [RSL3], the relative cell viability (HCC1937 [3]) is reported as 0.597 and the relative cell viability (MDA-MB-231 [4]) is reported as 0.485.

`CCCCCCCCCCCCCCOc1ccc(C(=O)OCC(=O)N(C)CC(=O)OCC)o1` [Olumacostat Glasaretil] + COC(=O)c1ccc([C@H]2c3[nH]c4ccccc4c3C[C@H](C(=O)OC)N2C(=O)CCl)cc1 [RSL3] was tested, and the relative cell viability (HCC1937 [3]) was 0.281 and the relative cell viability (MDA-MB-231 [4]) was 0.278.

For `CCN(CC)Cc1ccc(C(=O)N(CCc2ccccc2OC)[C@@H]2CCNC2)cc1` + COC(=O)c1ccc([C@H]2c3[nH]c4ccccc4c3C[C@H](C(=O)OC)N2C(=O)CCl)cc1 [RSL3], the relative cell viability (HCC1937 [3]) was 0.666 and the relative cell viability (MDA-MB-231 [4]) was 0.784.

In the case of `C[C@@H]1OCC2(CCN(c3cnc(Sc4ccnc(N)c4Cl)c(N)n3)CC2)[C@@H]1N` + COC(=O)c1ccc([C@H]2c3[nH]c4ccccc4c3C[C@H](C(=O)OC)N2C(=O)CCl)cc1 [RSL3], the relative cell viability (HCC1937 [3]) is reported as 0.378 and the relative cell viability (MDA-MB-231 [4]) is reported as 0.71.

`C=C(C)[C@@H]1CC[C@]2(CO)CC[C@]3(C)[C@H](CC[C@@H]4[C@@]5(C)CC[C@H](O)C(C)(C)[C@@H]5CC[C@]43C)[C@@H]12` [Betulin] + COC(=O)c1ccc([C@H]2c3[nH]c4ccccc4c3C[C@H](C(=O)OC)N2C(=O)CCl)cc1 [RSL3] showed a relative cell viability (HCC1937 [3]) of 0.619 and a relative cell viability (MDA-MB-231 [4]) of 0.453.

`O=C(OC(C(F)(F)F)C(F)(F)F)N1CCC(C(O)(c2ccc3c(c2)OCO3)c2ccc3c(c2)OCO3)CC1` + COC(=O)c1ccc([C@H]2c3[nH]c4ccccc4c3C[C@H](C(=O)OC)N2C(=O)CCl)cc1 [RSL3] showed a relative cell viability (HCC1937 [3]) of 0.551 and a relative cell viability (MDA-MB-231 [4]) of 0.551.

`CCCCCCS(=O)(=O)NC(=O)c1ccc(CSCc2ccc(-c3ccccc3)cc2)cc1` + COC(=O)c1ccc([C@H]2c3[nH]c4ccccc4c3C[C@H](C(=O)OC)N2C(=O)CCl)cc1 [RSL3] gave a relative cell viability (HCC1937 [3]) of 0.403 and a relative cell viability (MDA-MB-231 [4]) of 0.676.

`CC(C)Cc1ccc([C@H](C)C(=O)O)cc1` [Dexibuprofen] + COC(=O)c1ccc([C@H]2c3[nH]c4ccccc4c3C[C@H](C(=O)OC)N2C(=O)CCl)cc1 [RSL3] gave a relative cell viability (HCC1937 [3]) of 1.03 and a relative cell viability (MDA-MB-231 [4]) of 0.606.

With `CC1=C(C)C(=O)C(C(CCCCCC(=O)O)c2ccccc2)=C(C)C1=O` (stereo not drawn) [Seratrodast] + COC(=O)c1ccc([C@H]2c3[nH]c4ccccc4c3C[C@H](C(=O)OC)N2C(=O)CCl)cc1 [RSL3] the relative cell viability (HCC1937 [3]) was 0.948 and the relative cell viability (MDA-MB-231 [4]) was 0.578.

`CC(C)(C)N1C(=O)C(Nc2ccc(N3CCCCC3)cc2)=C(c2ccccc2)S1(=O)=O` + COC(=O)c1ccc([C@H]2c3[nH]c4ccccc4c3C[C@H](C(=O)OC)N2C(=O)CCl)cc1 [RSL3] showed a relative cell viability (HCC1937 [3]) of 0.686 and a relative cell viability (MDA-MB-231 [4]) of 0.69.

`NC(=O)c1cccc(-c2cccc(OC(=O)NC3CCCCC3)c2)c1` + COC(=O)c1ccc([C@H]2c3[nH]c4ccccc4c3C[C@H](C(=O)OC)N2C(=O)CCl)cc1 [RSL3] gave a relative cell viability (HCC1937 [3]) of 0.407 and a relative cell viability (MDA-MB-231 [4]) of 0.707.

`COc1ccc(-c2coc3cc(O)cc(O)c3c2=O)cc1` [Biochanin A] + COC(=O)c1ccc([C@H]2c3[nH]c4ccccc4c3C[C@H](C(=O)OC)N2C(=O)CCl)cc1 [RSL3] showed a relative cell viability (HCC1937 [3]) of 0.66 and a relative cell viability (MDA-MB-231 [4]) of 0.438.

Molecule `Cc1c(C(=O)Nc2ccc(CO)cc2)nnn1Cc1ccc(Cl)c(Cl)c1` + COC(=O)c1ccc([C@H]2c3[nH]c4ccccc4c3C[C@H](C(=O)OC)N2C(=O)CCl)cc1 [RSL3] has a relative cell viability (HCC1937 [3]) of 0.406 and a relative cell viability (MDA-MB-231 [4]) of 0.573.

In the case of `Cc1cc(=O)oc2c(O)c(O)ccc12` [7,8-Dihydroxy-4-methylcoumarin] + COC(=O)c1ccc([C@H]2c3[nH]c4ccccc4c3C[C@H](C(=O)OC)N2C(=O)CCl)cc1 [RSL3], the relative cell viability (HCC1937 [3]) is reported as 0.539 and the relative cell viability (MDA-MB-231 [4]) is reported as 0.7.

`COc1c(/C=C/C(=O)c2ccc(O)cc2)ccc(O)c1CC=C(C)C` + COC(=O)c1ccc([C@H]2c3[nH]c4ccccc4c3C[C@H](C(=O)OC)N2C(=O)CCl)cc1 [RSL3] was tested, and the relative cell viability (HCC1937 [3]) was 0.579 and the relative cell viability (MDA-MB-231 [4]) was 0.585.

For `C[C@@H](Nc1nc(N[C@H](C)C(F)(F)F)nc(-c2cccc(Cl)n2)n1)C(F)(F)F` [Vorasidenib] + COC(=O)c1ccc([C@H]2c3[nH]c4ccccc4c3C[C@H](C(=O)OC)N2C(=O)CCl)cc1 [RSL3], the relative cell viability (HCC1937 [3]) was 0.409 and the relative cell viability (MDA-MB-231 [4]) was 0.595.

In the case of `COc1cc(C(C)=O)ccc1O` [Acetovanillone] + COC(=O)c1ccc([C@H]2c3[nH]c4ccccc4c3C[C@H](C(=O)OC)N2C(=O)CCl)cc1 [RSL3], the relative cell viability (HCC1937 [3]) is reported as 0.389 and the relative cell viability (MDA-MB-231 [4]) is reported as 0.594.

With `CC[C@H]1[C@@H](O)[C@@H]2[C@H](CC[C@]3(C)[C@@H]([C@H](C)CCC(=O)O)CC[C@@H]23)[C@@]2(C)CC[C@@H](O)C[C@@H]12` [Obeticholic Acid] + COC(=O)c1ccc([C@H]2c3[nH]c4ccccc4c3C[C@H](C(=O)OC)N2C(=O)CCl)cc1 [RSL3] the relative cell viability (HCC1937 [3]) was 0.513 and the relative cell viability (MDA-MB-231 [4]) was 0.543.

`O=C(c1ccc(NS(=O)(=O)c2cccc3cccnc23)cc1)N1CCN(CC2CC2)CC1` [Mitapivat] + COC(=O)c1ccc([C@H]2c3[nH]c4ccccc4c3C[C@H](C(=O)OC)N2C(=O)CCl)cc1 [RSL3] gave a relative cell viability (HCC1937 [3]) of 0.558 and a relative cell viability (MDA-MB-231 [4]) of 0.654.

With `CC1(C)CC[C@]2(C(=O)O[C@@H]3O[C@H](CO)[C@@H](O)[C@H](O)[C@H]3O)CC[C@]3(C)C(=CC[C@@H]4[C@@]5(C)CC[C@H](O[C@@H]6O[C@H](C(=O)O)[C@@H](O)[C@H](O)[C@H]6O[C@@H]6O[C@H](CO)[C@@H](O)[C@H](O)[C@H]6O)C(C)(C)[C@@H]5CC[C@]43C)[C@@H]2C1` [Ginsenoside Ro] + COC(=O)c1ccc([C@H]2c3[nH]c4ccccc4c3C[C@H](C(=O)OC)N2C(=O)CCl)cc1 [RSL3] the relative cell viability (HCC1937 [3]) was 0.375 and the relative cell viability (MDA-MB-231 [4]) was 0.478.

Molecule `CC(C)CCC[C@@H](C)[C@H]1CC[C@H]2[C@@H]3CC=C4C[C@@H](O)CC[C@]4(C)[C@H]3CC[C@]12C` [Cholesterol] + COC(=O)c1ccc([C@H]2c3[nH]c4ccccc4c3C[C@H](C(=O)OC)N2C(=O)CCl)cc1 [RSL3] has a relative cell viability (HCC1937 [3]) of 0.8 and a relative cell viability (MDA-MB-231 [4]) of 0.611.

Work on `Cc1cc(C)c(S(=O)(=O)Nc2cccc(C(F)(F)F)c2)c(C)c1` + COC(=O)c1ccc([C@H]2c3[nH]c4ccccc4c3C[C@H](C(=O)OC)N2C(=O)CCl)cc1 [RSL3] yielded a relative cell viability (HCC1937 [3]) of 0.504 and a relative cell viability (MDA-MB-231 [4]) of 0.775.

`CCN(CC)C(=O)N1CCN(C)CC1` [Diethylcarbamazine citrate] + COC(=O)c1ccc([C@H]2c3[nH]c4ccccc4c3C[C@H](C(=O)OC)N2C(=O)CCl)cc1 [RSL3] showed a relative cell viability (HCC1937 [3]) of 0.61 and a relative cell viability (MDA-MB-231 [4]) of 0.581.

For `Cc1cccc(Nc2cc(Cl)nc(SCC(=O)O)n2)c1C` [Pirinixic Acid] + COC(=O)c1ccc([C@H]2c3[nH]c4ccccc4c3C[C@H](C(=O)OC)N2C(=O)CCl)cc1 [RSL3], the relative cell viability (HCC1937 [3]) was 0.603 and the relative cell viability (MDA-MB-231 [4]) was 0.495.

`CC(C)=CCC(O)C1=CC(=O)c2c(O)ccc(O)c2C1=O` (single isomer, unassigned; (+)) [(+)-Shikonin] + COC(=O)c1ccc([C@H]2c3[nH]c4ccccc4c3C[C@H](C(=O)OC)N2C(=O)CCl)cc1 [RSL3] was tested, and the relative cell viability (HCC1937 [3]) was 0.0766 and the relative cell viability (MDA-MB-231 [4]) was 0.132.

`N=C(N)NC(=N)NCCc1ccccc1` [Phenformin hydrochloride] + COC(=O)c1ccc([C@H]2c3[nH]c4ccccc4c3C[C@H](C(=O)OC)N2C(=O)CCl)cc1 [RSL3] gave a relative cell viability (HCC1937 [3]) of 0.653 and a relative cell viability (MDA-MB-231 [4]) of 0.543.
